{
  "source": "PubChem BioAssay AID652117",
  "about": "(Broad Institute, 2013)",
  "note": "Potency and affinity values are given separately. Unmarked numbers belong to inactive results.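 Rule for the calls: active = compounds whose fitted half-maximal cell-killing dose is no more than twice the top tested dose; inconclusive = flat moderate loss of cell viability, or an unreliable curve fit; inactive = the rest.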",
  "data": [
    {"test": "HeLa cell cytotoxicity, dose response, cytotoxicity control, ATP luminescence, dry powder (AID 652117)", "settings": "HeLa viability, CellTiter-Glo ATP luminescence, 48 h; series mostly up to 26 µM; activity change, negative = cytotoxicity: at the top concentration", "units": {"activity change, negative = cytotoxicity": "%"}, "values": [
      {"molecule": "CCOC(=O)C1(Cc2cccc(OC)c2)CCN(Cc2ccc(O)c(Cl)c2)CC1", "activity change, negative = cytotoxicity": -11.2},
      {"molecule": "C=CCOc1ccc(CN2CCC(CCOc3ccccc3)(C(=O)O)CC2)cc1Cl", "activity change, negative = cytotoxicity": -6.92},
      {"molecule": "CCOC(=O)C1(CCOc2ccccc2)CCN(C(=O)OC(C)(C)C)CC1", "activity change, negative = cytotoxicity": -0.744},
      {"molecule": "CCOC(=O)C1(CCOc2ccccc2)CCN(C(=O)c2ccc(O)c(Cl)c2)CC1", "activity change, negative = cytotoxicity": -7.6},
      {"molecule": "C=CCOc1ccc(CN2CCC(CCOc3ccccc3)(C(=O)N(C)CC)CC2)cc1Cl", "activity change, negative = cytotoxicity": -4.76},
      {"molecule": "CCOC(=O)C1(CCOC)CCCN(Cc2ccc(Cl)cc2)C1", "note": "(stereo not given)", "activity change, negative = cytotoxicity": 5.63},
      {"molecule": "CCNC(=O)C1(CCOc2ccccc2)CCN(Cc2ccc(O)c(Cl)c2)CC1", "activity change, negative = cytotoxicity": 6.23},
      {"molecule": "C=CCOc1ccc(CN2CCC(CCOc3ccccc3)(C(=O)OCC)CC2)cc1Cl", "activity change, negative = cytotoxicity": -16.3},
      {"molecule": "C=CCOc1ccc(CN2CCC(CCOc3ccccc3)(C(=O)NCC)CC2)cc1Cl", "activity change, negative = cytotoxicity": 0.968},
      {"molecule": "C=CCOc1ccc(CN2CCC(CCOc3ccccc3)(C(=O)NC3CCCC3)CC2)cc1Cl", "activity change, negative = cytotoxicity": -5.23},
      {"molecule": "CCOC(=O)C1(CCOc2ccccc2)CCN(Cc2ccc(OC)cc2)CC1", "activity change, negative = cytotoxicity": -18.1},
      {"molecule": "CCN(C)C(=O)C1(CCOc2ccccc2)CCN(Cc2ccc(O)c(Cl)c2)CC1", "activity change, negative = cytotoxicity": -3.57},
      {"molecule": "CCOC(=O)C1(CCOc2ccccc2)CCN(Cc2ccc3[nH]c(=O)oc3c2)CC1", "activity change, negative = cytotoxicity": -10.9},
      {"molecule": "CCOC(=O)C1(Cc2ccccc2)CCN(Cc2ccc(O)c(Cl)c2)CC1", "activity change, negative = cytotoxicity": -11.8},
      {"molecule": "C=CCOc1ccc(CN2CCC(CCOc3ccccc3)(C(=O)N3CCCC3)CC2)cc1Cl", "activity change, negative = cytotoxicity": -15.1},
      {"molecule": "CCOC(=O)C1(CCOc2ccccc2)CCN(Cc2ccc(O)c(Cl)c2)CC1", "activity change, negative = cytotoxicity": -10.2},
      {"molecule": "O=C(Nc1ccccc1)C1(CCOc2ccccc2)CCN(Cc2ccc(O)c(Cl)c2)CC1", "activity change, negative = cytotoxicity": -2.8},
      {"molecule": "C/C1=C\\C[C@H](OC(=O)c2ccc(O)cc2)/C(C)=C/[C@@H](O)C(C)(C)CCC1", "activity change, negative = cytotoxicity": -11.7},
      {"molecule": "CCOC(=O)C1CCN(C(=O)OC(C)(C)C)CC1", "activity change, negative = cytotoxicity": 1.94},
      {"molecule": "CCOC(=O)C1(CCOc2ccccc2)CCN(Cc2ccc(O)cc2)CC1", "activity change, negative = cytotoxicity": -15.3},
      {"molecule": "C/C1=C\\[C@@H](O)C(C)(C)CCCC2(C)OC2C[C@@H]1OC(=O)c1ccc(O)cc1", "note": "(stereo not given in full)", "activity change, negative = cytotoxicity": -15.2},
      {"molecule": "CCOC(=O)C1(CCOc2ccccc2)CCN(Cc2ccc(OC)c(Cl)c2)CC1", "activity change, negative = cytotoxicity": -13.4},
      {"molecule": "O=C(N1CCCC1)C1(CCOc2ccccc2)CCN(Cc2ccc(O)c(Cl)c2)CC1", "activity change, negative = cytotoxicity": -4.71},
      {"molecule": "CCOC(=O)C1(CCOC)CCN(Cc2ccc(O)c(Cl)c2)CC1", "activity change, negative = cytotoxicity": -6.28},
      {"molecule": "O=C(NC1CCCC1)C1(CCOc2ccccc2)CCN(Cc2ccc(O)c(Cl)c2)CC1", "activity change, negative = cytotoxicity": 1.32}
    ]}
  ]
}
